# Only a selection was taken, and hits are over-represented in it overall.
# Cruzain inh Det = blocks cruzain activity in presence of Triton detergent; P25779; purified cruzain, Z-FR-AMC fluorescence, 0.01% Triton; Potency, µM, inactives show max response, negative = inhibition, most hits filed as inhibitors; actives 0.43% (n = 200,000);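 note: plate controls were neutral wells for no effect and buffer without enzyme for full effect; nearly all actives have a fitted effect of over 40% in size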
# Target sequence (P25779 123-467 limits assumed): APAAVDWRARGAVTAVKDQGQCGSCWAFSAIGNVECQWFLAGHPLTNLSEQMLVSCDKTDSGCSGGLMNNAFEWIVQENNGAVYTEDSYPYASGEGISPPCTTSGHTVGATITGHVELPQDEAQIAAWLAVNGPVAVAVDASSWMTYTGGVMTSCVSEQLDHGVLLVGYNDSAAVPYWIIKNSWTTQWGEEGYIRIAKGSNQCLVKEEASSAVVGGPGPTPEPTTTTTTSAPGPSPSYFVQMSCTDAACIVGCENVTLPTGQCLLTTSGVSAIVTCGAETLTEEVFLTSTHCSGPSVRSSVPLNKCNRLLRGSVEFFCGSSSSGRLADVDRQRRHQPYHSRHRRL
#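 Compounds were screened in titration against cruzain (1.5 nM) with 0.01% Triton X-100 to counter colloidal aggregation. Activity was the AMC fluorescence increase over 60 s after adding 2 uM Z-FR-AMC at pH 5.5.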
# Cruzain inh noDet = inhibitors of Trypanosoma cruzi cruzain without detergent. actives 2.3% (n = 200,000). purified cruzain, Z-FR-AMC fluorescence, no detergent. Potency, µM, without a hit: max response, negative = inhibition, usual class: inhibitors. P25779;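 note: plate controls were enzyme without inhibitor for no effect and buffer without enzyme for full effect; nearly all actives have a fitted effect of over 40% in size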
#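 Detergent-free condition (0.00005% Triton X-100) in acetate buffer pH 5.5 with DTT. 1.5 nM enzyme and compound were pre-mixed 15 min, then 2 uM Z-FR-AMC substrate added; reaction progress from fluorescence change between first and third reads (60 s).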
# NS1 inh = blocks influenza NS1 protein function; AID 2326; Potency, µM (doses to about 46.1 µM), without a hit: top-dose activity, positive = more growth; actives 0.4% (n = 270,000); calls by dose curve; note: actives are rising curves; nearly all actives have a fitted effect of over 50% in size
#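 Recovery from NS1-induced slow growth read by OD600 in budding yeast switched to galactose assay medium (pH 6.0, -URA) at 1:100 dilution. Compound 23 nl per well; the matching strain lacking NS1 serves as control.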
# * marks the source's active call; other numbers are inactive results; ? = inconclusive; . = no result given; ! = a repeat was not active. Unless noted, calls come from the whole dose curve; as a rule, active = well fitted curve in the direction sought with a large enough effect; inconclusive = small, poorly fitted or top-dose-only effect, or another doubt; inactive = no such curve, though single readings can be large; an effect the other way counts as inactive or inconclusive. Potency is the fitted concentration of half-maximal effect.
SMILES,Cruzain inh Det,Cruzain inh noDet,NS1 inh
COc1ccc(NCc2cc3cc4c(cc3n(CC(=O)Nc3ccc(C)cc3)c2=O)OCO4)cc1,-6%,20µM*,.
Cn1c(-c2cccc(F)c2)nc2c1c(=O)[nH]c(=O)n2Cc1ccccc1,.,.,7%
O=C1NC(=O)c2cc(Nc3ccc(F)cc3)c(Nc3ccc(F)cc3)cc21,-1%,-9%,.
CCOC(=O)c1c(-n2cnnn2)sc2c1CCCC2,.,.,-2%
COc1ccc2c(c1)c(=O)c(S(=O)(=O)c1ccccc1)cn2CC(=O)Nc1ccc2c(c1)OCO2,-7%,9%,.
C[C@@]12CC[C@H]3[C@H](CCC4=CC(=O)CC[C@H]43)[C@H]1CC[C@H]2OC1(O)C(=O)c2ccccc2C1=O,-5%,1%,-3%
CCS(=O)(=O)c1ncc(N(Cc2ccco2)Cc2ccccc2F)c(C(=O)Nc2cccc(Cl)c2)n1,-3%,20µM*,.
COc1cccc(-c2nc(N3CCN(c4ccccc4)CC3)c3ccccc3n2)c1O,1%,10µM*,20%
Cc1ccccc1Nc1sc(C(=O)c2ccccc2)c(N)c1C(=O)NCc1ccc(Cl)cc1,-2%,5µM*,.
O=C(c1ccco1)[C@@H]1[C@@H]2C(=O)N(c3ccc(F)cc3)C(=O)[C@@H]2[C@H]2C=Cc3ccccc3N21,-6%,25µM*,?
O=C(N/N=C\c1ccc(CN(Cc2ccc(Cl)cc2)S(=O)(=O)c2ccccc2)o1)C(=O)Nc1ccc(F)cc1,2%,7.9µM*,4%
O=c1c(-c2cccc(F)c2)nc2cncnc2n1C1CC1,-5%,-4%,.
COc1ccc2c(c1)[N+](=O)C(/C(C)=N/NC(N)=S)=C(C)[N+]2=O,-7%,-1%,0%
Cc1ccc(Nc2sc(C(=O)c3ccccc3)c(N)c2C(=O)Nc2ccc(Cl)cc2)cc1,-3%,?,.
COc1cc(/C=N/NC(=O)c2ccc(CN3c4cccc5cccc(c45)S3(=O)=O)cc2)cc(OC)c1O,.,.,14%
COc1ccc2ccccc2c1/C=N/NC(=O)c1ccc([N+](=O)[O-])cc1,.,.,1%
Cc1ccc(C)c(Nc2nnc(-c3ccc(C)c(S(=O)(=O)N4CCN(C)CC4)c3)c3ccccc23)c1,-4%,-12%,.
CC(C)CCn1nnnc1C(C(C)C)N1CCC(C(N)=O)CC1 (stereo not given),-4%,2%,1%
Cc1nnc(SCc2cc([N+](=O)[O-])cc3c2OCOC3)[nH]c1=O,.,.,-2%
O=C(NC(=S)Nc1ccccc1N1CCOCC1)c1ccc(-c2cc(Cl)ccc2Cl)o1,-3%,10µM*,17%
CCOC(=O)C1=C(N)n2c(s/c(=C/c3ccco3)c2=O)=C(C(=O)OC)C1c1ccco1 (stereo not given),-2%,13µM*,?
O=C(c1ccco1)N1CCN(c2ncnc3c(-c4ccc(Cl)cc4)nsc23)CC1,.,.,-3%
Nc1nc(-c2ccccc2)cs1,-1%,4%,-7%
Clc1cccc(N2CCN(c3nc4ccccc4n4nnnc34)CC2)c1,-3%,20µM*,.
O=C(NCCC1=CCCCC1)c1ccc2c(c1)N(Cc1ccc(Cl)cc1)C(=O)c1ccccc1S2(=O)=O,-1%,32µM*,.
SMILES,Cruzain inh Det,Cruzain inh noDet,NS1 inh
Cc1cccc(C(C)C)c1NC(=O)COC(=O)c1cccc(S(=O)(=O)N2CCc3ccccc3C2)c1,1%,25µM*,21%
FC(F)(F)c1ccccc1-c1nc(Nc2ccncc2)c2ccccc2n1,-24%,16%,.
CC(C)CC(NC(=O)C(Cc1ccc(OCc2ccccc2)cc1)NC(=O)OC(C)(C)C)C(N)=O (stereo not given),-1%,-2%,18%
O=C(Nc1nc2ccc(Cl)cc2s1)c1ccc(N2CCCCC2)c([N+](=O)[O-])c1,-3%,5µM*,26%
CC(C)(C)[C@]1(O)CCN2CC3c4ccccc4CCc4cccc(c43)[C@@H]2C1 (stereo not given in full),-3%,10%,-18%
CN(C(=O)c1cc(S(=O)(=O)N2CCc3ccccc32)cn1C)C1CCCCC1,.,.,-4%
CCOC(=O)C1=C(C)N=c2s/c(=C\c3ccc(OCC(=O)O)c(OC)c3)c(=O)n2C1c1ccc(OC)cc1 (stereo not given),.,.,8%
COc1ccc(S(=O)(=O)N2CCN(Cc3nc4ccc(C)cc4o3)CC2)cc1,-5%,15%,.
O=c1cc(CN2CCN(Cc3ccccc3)CC2)c2cc(Cl)ccc2o1,-4%,-8%,3%
CC(=O)NC1C(O)C[C@@](O)(C(=O)O)OC1[C@@H](O)C(O)CO (stereo not given in full),2%,-7%,.
O=c1cc(CN2CCN(c3cccc(Cl)c3)CC2)c2cc(O)c(-c3ccccc3)cc2o1,4%,7.9µM*,6%
CN1CCN(c2ncc3nc(-c4cccc(C#N)c4)c(=O)n(C)c3n2)CC1,18µM*,?,.
N#Cc1c(-n2ncnc2-c2ccc(F)cc2)sc2c1CCCCC2,-5%,-3%,.
CNC(=S)N/N=C/c1cn(Cc2c(F)cccc2Cl)c2ccccc12,-6%,32µM*,20%
Cc1ccc(S(=O)(=O)N2CCCc3cc(NS(=O)(=O)c4cccc(Cl)c4)ccc32)cc1,-2%,25µM*,.
Cc1c(Cl)cccc1-c1ccc(CNCCSc2nnnn2-c2ccccc2)o1,13µM*,7.9µM*,.
CC(C)(C)C(=O)CP(=O)(O)O,-1%,-1%,-1%
O=S(=O)(c1cc(Br)c(Br)s1)N1CCN(c2ccccc2)CC1,0%,-4%,.
COc1ccc(-n2c(=S)[nH]c3cc(C(=O)Nc4ccc(OC)c(OC)c4)ccc3c2=O)cc1,3%,-2%,3%
CN1CCN(c2nc(C#N)cc(-c3ccccc3)n2)CC1,-22%,?,10%
CC1=C2[C@H](/C=C(\C)C(=O)O)CC[C@@H](C)[C@H]2CC1,-5%,4%,.
Cc1ccc(NC(=O)Cn2c(=O)ccc3cc(S(=O)(=O)N4CCCC4)ccc32)cc1N(C)C,0%,?,.
Brc1ccc(-c2ccc(/C=N/Nc3nc4ccccc4[nH]3)o2)cc1,?,7.9µM*,?
O=C(COc1ccccc1[N+](=O)[O-])Nc1ccc(NC(=O)c2cc3ccccc3o2)cc1,.,.,-1%
Cc1cccc(NC(=O)CSc2nc3c(c(=O)[nH]2)CN(Cc2ccc4c(c2)OCO4)CC3)c1C,-3%,1%,.
SMILES,Cruzain inh Det,Cruzain inh noDet,NS1 inh
CCn1c(C)c(C)c2cc(C(=O)NCC(C)c3ccccc3)ccc21 (stereo not given),-8%,-29%,.
COC(=O)c1sc(-c2ccccc2)cc1NC(=O)c1ccc(OC)cc1,-8%,?,28%
O=C(N/N=C\C=C\c1ccco1)c1cc(-c2ccc3ccccc3c2)n[nH]1,-10%,16µM*,15%
Cc1ccc(C)c(N2CCN(C(=O)c3ccc4nc(-c5ccco5)c(-c5ccco5)nc4c3)CC2)c1,-3%,0%,?
O=C(CCc1ccccc1)NC(NC(=S)Nc1ccc(Cl)cc1)C(Cl)(Cl)Cl (stereo not given),-4%,25µM*,-6%
Cc1cc(C)nc(N/N=C/c2ccccc2OCc2cccc(Br)c2)n1,-3%,5%,-33%
COc1ccc(Oc2ncc3nc(-c4cccc(C#N)c4)c(=O)n(C)c3n2)cc1,1%,3%,.
CC1CCN(C(=O)Cn2cc(SCC(=O)Nc3ccccc3C(F)(F)F)c3ccccc32)CC1,-5%,-2%,.
O=C(Nc1ccc2nc(-c3cccs3)[nH]c2c1)c1cccs1,3%,18%,-7%
Cc1ccc(NC2=C(C(=O)c3ccccc3)N(C)S(=O)(=O)c3ccccc32)cc1,-5%,20µM*,?

# Source: PubChem BioAssay
